# An excerpt weighted towards active compounds, which were near 5.3% of everything screened.
# TDP1 block = qHTS Assay for Inhibitors of Tyrosyl-DNA Phosphodiesterase (TDP1); Tyrosyl-DNA phosphodiesterase 1 (Homo sapiens), Q9NUW8; recombinant TDP1, AlphaScreen DNA substrate cleavage; 0.28% of 350,000 active; Potency, µM (highest dose often 130 µM), for inactives: at the top dose activity change, negative = inhibition, hits mostly inhibitors; note: potency is the fitted concentration of half-maximal effect; % is set by controls: 0 for no effect and ±100 for the full control effect; nearly all actives have a fitted effect of over 40% in size
#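 Here, a 5' biotin and 3' phosphotyrosine-FITC DNA oligonucleotide reports Tdp1 activity: intact substrate bridges AlphaScreen beads, while cleavage leaves a 3' phosphate and drops signal. All incubations at room temperature.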
# HP1b binding inh = HTS for Inhibitors of HP1-beta Chromodomain Interactions with Methylated Histone Tails; 0.56% of 390,000 active; Potency, µM (doses to about 114 µM), for inactives: at the highest dose activity change, negative = inhibition, hits mostly inhibitors; Chromobox protein homolog 1 (Homo sapiens), P83916; AlphaScreen HP1-beta / biotin-H3K9me3 peptide binding; note: potency is the fitted concentration of half-maximal effect; nearly all actives have a fitted effect of over 70% in size
#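 AlphaScreen: HP1-beta (50 nM) preformed 30 min with biotin-H3(1-18)K9me3 peptide (50 nM) in PBS pH 7.4, 0.01% Tween-20. Compound added for 30 min at RT, then streptavidin donor/nickel chelate acceptor beads (10 ug/mL) for 30 min.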
# BAZ2B block = qHTS Assay for Inhibitors of BAZ2B | Bromodomain adjacent to zinc finger domain protein 2B (Homo sapiens), Q9UIF8 | AlphaScreen BAZ2B-H3K14Ac peptide displacement | Potency, µM (titrated, usually from 114 µM), without a hit: top-dose activity change, negative = inhibition, hits mostly inhibitors | 4.4% of 360,000 active | AID 504333, 2011; note: potency is the fitted concentration of half-maximal effect; % is set by controls: 0 for no effect and ±100 for the full control effect; nearly all actives have a fitted effect of over 60% in size
#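 Inhibition is scored as reduced AlphaScreen emission. The BAZ2B/b-H3(5-23)K14Ac complex (50 nM each) in PBS pH 7.4, 0.01% Tween-20 meets compound (up to 110 uM) for 30 min at RT before bead addition.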
# JMJD2A Tudor = qHTS Assay for Inhibitors of JMJD2A-Tudor Domain; 4.4% of 390,000 active; AID 504339, 2011; AlphaScreen JMJD2A-Tudor / H3K4me3 peptide binding; Potency, µM (series often up to 114 µM), inactives show at the highest dose activity change, negative = inhibition, actives largely listed as inhibitors; Lysine-specific demethylase 4A (Homo sapiens), O75164; note: potency is the fitted concentration of half-maximal effect; % is set by controls: 0 for no effect and ±100 for the full control effect; nearly all actives have a fitted effect of over 50% in size
# Six1-Eya2 blk = qHTS Assay for Inhibitors of the Six1/Eya2 Interaction. AlphaScreen GST-Six1/His-Eya2 binding, biochemical; hits give low values. activity change, % (no concentration beside the values). 0.56% of 360,000 active. AID 651725, 2012; in the data active = activity change below about -65%; inconclusive = mostly about -30% to -63%; note: % is set by controls: 0 for no effect and ±100 for the full control effect
#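 AlphaScreen with GST-Six1 and His-Eya2 (5X mix: 250 nM and 500 nM), glutathione donor and nickel acceptor beads; buffer 50 mM Tris pH 8.0, 300 mM NaCl, 1 mM TCEP; 1 h at 37 C in the dark.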
# CtBP-E1A inh = qHTS Assay for Inhibitors of the CtBP/E1A Interaction; AlphaScreen GST-E1A/His-CtBP binding, 1536-well; hits give low values; activity change, % (test concentration not listed); 0.49% of 340,000 active; AID 651724, 2012; in the data active = activity change below about -65%; inconclusive = mostly about -30% to -63%; note: % is set by controls: 0 for no effect and ±100 for the full control effect
#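 AlphaScreen with 125 nM GST-E1A and 125 nM His-CtBP (5X stocks) in Tris pH 8.0, 300 mM NaCl, BSA, Tween 20, TCEP. Compounds preincubated 2 h at 37 deg C, then glutathione donor/nickel acceptor beads added for 1 h at 37 deg C in dark.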
# * = called active by the depositor; ? = inconclusive; nt = no result given; [ ] = dose if it differs, or a comment. Unless noted, calls come from the whole dose curve; as a rule, active = well fitted inhibition curve with a large enough effect; inconclusive = small, poorly fitted or top-dose-only effect; inactive = no such curve, though single readings can be large or run the other way.
SMILES,TDP1 block,HP1b binding inh,BAZ2B block,JMJD2A Tudor,Six1-Eya2 blk,CtBP-E1A inh
O=C(O)c1cccc2c1C(=O)c1ccccc1C2=O,11%,51%,nt,-7%,1,-2
O=[N+]([O-])c1ccc(O)c(N=Cc2sc3ccccc3c2O)c1,5%,-35%,14µM*,45µM*,0,-2
O=C(CCC(=O)N1CCN(c2cccc(Cl)c2)CC1)N1CCN(c2ccccc2)CC1,5%,20%,2%,-22%,4,0
CN1CCN(c2ccc(C(=O)c3ccc(Br)cc3)cc2[N+](=O)[O-])CC1,9%,?,40µM*,22µM*,-21,-29
CCOC(=O)c1cnc(Cc2ccccc2)[nH]c1=O,nt,22%,-1%,-11%,7,-1
CCOC(=O)C1CCN(CC(C)(C)NS(=O)(=O)c2ccc(Cl)cc2)CC1,10%,79µM*,50µM*,3.2µM*,-10,0
O=C(Nc1ccc(Br)cc1F)c1cc2nc(-c3ccco3)cc(C(F)(F)Cl)n2n1,-1%,-2%,-4%,-15%,nt,nt
COc1ccc(C(=O)NC(=S)NNC(=O)c2ccccc2C)cc1,nt,23%,nt,-17%,-21,-12
O=C(N/N=C/c1cc2c(cc1[N+](=O)[O-])OCO2)c1ccc2c(c1)OCO2,1%[0.0935 µM],29%,6%,-12%,-12,1
O=[N+]([O-])c1ccc(NN=Cc2ccccc2)nc1,nt,27%,nt,-15%,0,-15
COc1cc(-c2[nH]ncc2CN2CCSCC2)cc(OC)c1OC,7%,-2%,-3%,-7%,-4,-9
COc1cccc(CNC(=O)CCCN2C(=O)CSc3c2c(C)nn3-c2ccccc2)c1,10%,53%,-15%,-15%,nt,nt
Cc1ccc(S(=O)(=O)SC/C=C/CSS(=O)(=O)c2ccc(C)cc2)cc1,nt,?,nt,3.2µM*,3,4
O=[N+]([O-])c1ccccc1OCCCn1cnc2ccccc21,0%,?,22µM*,0.79µM*,-5,6
CC[C@@]1(c2ccccc2)NC(=O)NC1=O,4%,nt,nt,nt,nt,nt
Cc1ccc(NC(=O)Cn2c(=O)oc3cc(S(=O)(=O)N4CCCCCC4)ccc32)cc1Cl,-5%,25%,1%,-9%,nt,nt
CCOC(=O)c1c(NC(=O)c2cc(=O)c3c(C)cc(C)cc3o2)sc2c1CCC2,4%,32%,2%,-14%,nt,nt
Cc1[nH]c2ccccc2c1/C=N/NC(=O)CCC(=O)NCc1ccccc1,5%,-24%,-21%,11µM*,-4,-9
CC(=O)N1N=C2c3ccccc3CCC2C1c1ccc(F)cc1 (stereo unspecified),0%,29%,-8%,-5%,5,4
CC(C)(C)c1cc(CCC(=O)N2CCC2)cc(C(C)(C)C)c1O,2%,31%,89µM*,-6%,12,9
Cc1ccc(N2C(=O)NC3(CCCCC3)C2=O)cc1,6%,29%,1%,2%,1,-5
O=[N+]([O-])c1ccc(NNC(=S)Nc2ccc(F)cc2)cc1,23%[56.1 µM],?,45µM*,50µM*,-17,16

# Screens (PubChem BioAssay)
